Measurements published in PubChem BioAssay (Tox21).
Values joined by “and” are separate entries in the source; they are usually repeats but may differ in a detail not shown here. Equal entries are not always repeated. Records with an inconclusive call do not appear. Entries that show only a call come without a potency. Some structures have more than one record in an assay (separate samples or runs), and their calls can disagree. Active and inactive are the calls of the source. Unless noted, calls follow the shape of the dose curve; as a rule, active = well fitted curve in the direction sought with a large enough effect in the repeat runs; inconclusive = weak or mixed curves; inactive = no such curve, though single readings can be large; an effect the other way counts as inactive or inconclusive.

Assays:
[1] = A CellTox Green Cytotoxicity Assay to monitor cytotoxicity in HEK293 cells - 32 hour (AID 1224881); also: nearly all actives have a fitted effect of over 40% in size
Outline: (§1)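 Nonlytic real-time cytotoxicity: HEK293 + CellTox Green reagent plated, 5 h preincubation, pintool compound addition (23 nL in DMSO), 37 C for 40 h, fluorescence measured at successive time points.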

[2] = A CellTox Green Cytotoxicity Assay to monitor cytotoxicity in HepG2 cells - 0 hour (AID 1224882); also: nearly all actives have a fitted effect of over 35% in size
Outline: (§2)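 Read-out is fluorescence of a cyanine dye excluded from live cells that stains DNA of dead HepG2 cells, with signal proportional to cytotoxicity. Plates were read at 0, 8, 16, 24, 32 and 40 h after compound addition.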

[3] = A CellTox Green Cytotoxicity Assay to monitor cytotoxicity in HepG2 cells - 32 hour (AID 1224883); also: nearly all actives have a fitted effect of over 50% in size; also: potency is read from the fitted curve at half-maximal effect
Outline: as §2

[4] = A CellTox Green Cytotoxicity Assay to monitor cytotoxicity in HEK293 cells - 8 hour (AID 1224884); also: nearly all actives have a fitted effect of over 35% in size
Outline: as §1

[5] = qHTS RealTime-Glo MT Cell Viability Assay in HepG2 cells - 16 hour (AID 1224885); also: nearly all actives have a fitted effect of over 50% in size
Outline: (§3)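 Cells + NanoLuc/prosubstrate dispensed (600 cells/well) → 5 h at 37 C/5% CO2 → compounds in DMSO transferred → 40 h incubation at 37 C, luminescence read at 0, 8, 16, 24, 32, 40 h.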

[6] = qHTS RealTime-Glo MT Cell Viability Assay in HEK293 cells - 24 hour (AID 1224886); also: top concentration of the series differs between compounds; nearly all actives have a fitted effect of over 50% in size
Outline: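 Tox21 10K qHTS, HEK293, 600 cells/well, RealTime-Glo reagent co-dispensed with cells; 5 h preincubation, compound by pintool, 37 C, luminescence at 0–40 h.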

[7] = qHTS RealTime-Glo MT Cell Viability Assay in HEK293 cells - 8 hour (AID 1224887); also: top concentration of the series differs between compounds; nearly all actives have a fitted effect of over 50% in size
Outline: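 Cells were seeded together with NanoLuc luciferase and a prosubstrate that viable cells reduce to a luciferase substrate. After a 5 h incubation at 37 C/5% CO2, compounds were added and luminescence was measured repeatedly during 40 h of treatment.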

[8] = A CellTox Green Cytotoxicity Assay to monitor cytotoxicity in HEK293 cells - 16 hour (AID 1224888); also: nearly all actives have a fitted effect of over 35% in size
Outline: as §1

[9] = qHTS RealTime-Glo MT Cell Viability Assay in HepG2 cells - 0 hour (AID 1224889); also: nearly all actives have a fitted effect of over 50% in size
Outline: as §3

[10] = A CellTox Green Cytotoxicity Assay to monitor cytotoxicity in HepG2 cells - 8 hour (AID 1224890); also: nearly all actives have a fitted effect of over 45% in size; also: potency is read from the fitted curve at half-maximal effect
Outline: as §2

[11] = qHTS assay to identify small molecule antagonists of the estrogen receptor alpha (ER-alpha) signaling pathway using the BG1 cell line in the presence of 0.1 nM 17-beta-estradiol - cell viability counter screen (AID 1259241); also: nearly all actives have a fitted effect of over 40% in size
Outline: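 Measures cytotoxicity alongside the ER-alpha antagonist readout: VM7Luc4E2 cells, charcoal-stripped serum, 0.1 nM 17beta-estradiol final, 22 hr compound incubation at 37C, CellTiter-Fluor fluorescence.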

[12] = qHTS assay to identify small molecule antagonists of the androgen receptor (AR) signaling pathway using the MDA cell line in the presence of 0.5 nM R1881 - cell viability counter screen (AID 1259242); also: nearly all actives have a fitted effect of over 45% in size
Outline: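 Counter screen for cytotoxicity run in the same wells as the AR antagonist reporter screen: MDA-kb2 cells were treated 16 hr with test compounds and 0.5 nM R1881, then live-cell protease activity was measured by fluorescence.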

[13] = molecular target: Androgen receptor (Homo sapiens) (UniProt P10275); test: qHTS assay to identify small molecule antagonists of the androgen receptor (AR) signaling pathway using the MDA cell line in the presence of 0.5 nM R1881 (AID 1259243); also: nearly all actives have a fitted effect of over 50% in size
Chain of Androgen receptor (Homo sapiens) (P10275 whole entry, looked up): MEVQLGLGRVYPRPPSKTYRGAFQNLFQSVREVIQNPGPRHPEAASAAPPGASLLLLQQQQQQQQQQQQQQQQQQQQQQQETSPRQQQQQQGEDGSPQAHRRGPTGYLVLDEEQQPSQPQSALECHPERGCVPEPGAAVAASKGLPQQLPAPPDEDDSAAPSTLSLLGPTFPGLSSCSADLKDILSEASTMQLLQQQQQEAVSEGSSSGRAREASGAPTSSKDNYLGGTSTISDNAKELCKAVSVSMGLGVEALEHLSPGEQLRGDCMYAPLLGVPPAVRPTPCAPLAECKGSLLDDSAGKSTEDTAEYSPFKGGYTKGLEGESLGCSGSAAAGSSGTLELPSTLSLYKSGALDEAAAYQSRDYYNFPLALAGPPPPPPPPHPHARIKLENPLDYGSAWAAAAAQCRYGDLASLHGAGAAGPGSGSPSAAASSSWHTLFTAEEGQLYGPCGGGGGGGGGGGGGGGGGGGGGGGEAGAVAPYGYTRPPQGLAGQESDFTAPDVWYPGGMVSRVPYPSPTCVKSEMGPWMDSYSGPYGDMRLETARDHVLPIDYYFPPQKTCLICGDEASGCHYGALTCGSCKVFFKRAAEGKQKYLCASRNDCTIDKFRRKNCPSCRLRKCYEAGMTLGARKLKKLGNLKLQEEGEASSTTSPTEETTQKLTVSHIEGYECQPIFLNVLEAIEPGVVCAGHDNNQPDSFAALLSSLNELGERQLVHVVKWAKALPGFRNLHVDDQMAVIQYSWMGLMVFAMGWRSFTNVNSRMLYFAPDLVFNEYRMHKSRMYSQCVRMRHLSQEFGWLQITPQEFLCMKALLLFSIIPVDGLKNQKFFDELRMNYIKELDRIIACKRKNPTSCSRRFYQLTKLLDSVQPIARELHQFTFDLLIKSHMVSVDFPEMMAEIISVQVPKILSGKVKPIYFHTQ
Outline: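 Luciferase luminescence is the read-out: compounds are tested for suppressing 0.5 nM R1881-driven MMTV reporter activity in MDA-kb2 cells after 16 hr at 37C.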

[14] = molecular target: Estrogen receptor (Homo sapiens) (UniProt P03372); test: qHTS assay to identify small molecule antagonists of the estrogen receptor alpha (ER-alpha) signaling pathway using the BG1 cell line in the presence of 0.1 nM 17-beta-estradiol (AID 1259244); also: nearly all actives have a fitted effect of over 50% in size
Chain of Estrogen receptor (Homo sapiens) (P03372 whole entry, looked up): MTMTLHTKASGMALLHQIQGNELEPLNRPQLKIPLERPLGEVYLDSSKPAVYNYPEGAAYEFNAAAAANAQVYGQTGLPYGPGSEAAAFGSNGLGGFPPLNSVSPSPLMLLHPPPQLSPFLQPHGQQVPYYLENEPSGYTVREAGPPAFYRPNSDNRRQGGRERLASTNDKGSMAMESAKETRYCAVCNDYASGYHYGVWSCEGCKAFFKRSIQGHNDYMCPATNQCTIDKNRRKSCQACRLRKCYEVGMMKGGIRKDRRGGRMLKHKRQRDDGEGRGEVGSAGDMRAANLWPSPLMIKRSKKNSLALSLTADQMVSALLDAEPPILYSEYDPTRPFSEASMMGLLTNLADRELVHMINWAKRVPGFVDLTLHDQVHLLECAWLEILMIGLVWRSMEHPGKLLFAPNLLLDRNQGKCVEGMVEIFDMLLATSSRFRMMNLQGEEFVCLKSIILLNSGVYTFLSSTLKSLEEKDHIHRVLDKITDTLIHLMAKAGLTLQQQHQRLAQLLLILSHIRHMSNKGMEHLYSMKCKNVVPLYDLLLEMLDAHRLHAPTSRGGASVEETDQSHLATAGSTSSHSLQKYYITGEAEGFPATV
Outline: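 Cells: VM7Luc4E2, endogenous ER-alpha, 4x ERE-luc stable. Pre-culture 5 d, phenol red-free, charcoal-stripped FBS. Plated 24 h, compound + E2 0.1 nM final, 22 h 37C/5% CO2. Readout ONE-Glo luminescence.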

[15] = qHTS assay to identify small molecule phospholipidosis (PLD) inducers (AID 1259344; active = well fitted curve in the direction sought with a large enough effect; an effect the other way counts as inactive or inconclusive)
Outline: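 HepG2 cells on collagen I, attached 4 h at 37 C, were co-treated with compound and LipidTOX Red dye for 24 h at 37 C, then fixed with paraformaldehyde plus Hoechst 33342 and imaged by high-content microscopy for phospholipid accumulation.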

[16] = qHTS assay to identify small molecule HDAC inhibitors (AID 1259364); also: top concentration of the series differs between compounds; nearly all actives have a fitted effect of over 45% in size
Outline: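 Luminescence from a cell-permeant luminogenic class I/II HDAC substrate reports endogenous deacetylase activity in intact HCT-116 cells treated with compounds for 2 h.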

[17] = qHTS assay to identify small molecule HDAC inhibitors - cell viability counter screen (AID 1259365)
Outline: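 Following a 2hr exposure of overnight-plated wild-type HCT-116 cells to DMSO-delivered compounds, CellTiter-Glo was added and luminescence recorded after 30min at room temperature.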

[18] = qHTS assay to identify small molecule antagonists of the sonic hedgehog signaling (Shh) pathway - cell viability counter screen (AID 1259367); also: nearly all actives have a fitted effect of over 55% in size; also: potency is read from the fitted curve at half-maximal effect
Outline: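 NIH/3T3-derived Gli1-Luc reporter cells (2,000 per well) rested 4 hr at 37 C, then received DMSO compounds plus conditioned medium. After 23 hr of treatment, CellTiter-Fluor was added for 1 hr at 37C and fluorescence read.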

[19] = qHTS assay to identify small molecule agonists of the sonic hedgehog signaling (Shh) pathway (AID 1259368; calls by dose curve;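 also: NIH/3T3-derived 3T3Gli1-Luc cells carrying a stable Gli1-driven firefly luciferase reporter; series mostly up to about 92 µM; nearly all actives have a fitted effect of over 15% in size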)
Outline: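 3T3Gli1-Luc (NIH/3T3 clone, stable Gli1-Luc); 4 hr pre-incubation, then cpd in DMSO 24 hr, 37 C/5% CO2; luciferase reagent 30 min RT; luminescence.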

[20] = qHTS assay to identify small molecule agonists of the sonic hedgehog signaling (Shh) pathway - cell viability counter screen (AID 1259366); also: nearly all actives have a fitted effect of over 50% in size; also: potency is read from the fitted curve at half-maximal effect
Outline: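 After a 4hr attachment at 37C, NIH/3T3 cells bearing an integrated Gli1-driven luciferase reporter were dosed with compounds. Treatment lasted 24hr, with the final hour including CellTiter-Fluor for a fluorescence viability measurement.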

Row | Compound | Potency [1] | Potency [2] | Potency [3] | Potency [4] | Potency [5] | Potency [6] | Potency [7] | Potency [8] | Potency [9] | Potency [10] | Potency [11] | Potency [12] | Potency [13] | Potency [14] | outcome [15] | Potency [16] | Potency [17] | Potency [18] | Potency [19] | Potency [20]
1 | Nc1nc(N)c2nc(-c3ccccc3)c(N)nc2n1 | inactive | inactive | 49.5 µM (active) and 49 µM (active) | inactive | inactive | inactive | inactive | inactive | inactive | inactive | inactive | inactive | inactive | inactive | inactive | inactive | inactive | inactive | inactive | 
2 | COc1c2ccoc2cc2oc(=O)ccc12 | inactive | inactive | inactive | inactive | inactive | inactive | inactive | inactive | inactive | inactive | inactive | inactive |  | inactive |  | inactive | inactive | inactive | inactive | inactive
3 | CC(=O)CC(=O)N(C)C | inactive | inactive | inactive | inactive | inactive | inactive | inactive | inactive | inactive | inactive | inactive | inactive |  | inactive |  | inactive | inactive | inactive | inactive | inactive
4 | CCCCCCCCCCCCCC(=O)O | inactive | inactive | inactive | inactive | inactive | inactive | inactive | inactive | inactive | inactive | inactive | inactive |  | inactive |  | inactive | inactive | inactive | inactive | inactive
5 | CCc1cccc(O)c1 | inactive | inactive | inactive | inactive | inactive | inactive | inactive | inactive | inactive | inactive | inactive | inactive |  | inactive |  | inactive | inactive | inactive | inactive | inactive
6 | N[C@@H](Cc1cc(I)c(Oc2ccc(O)c(I)c2)c(I)c1)C(=O)O | inactive | inactive | inactive | inactive | inactive | inactive | inactive | inactive | inactive | inactive | inactive | inactive |  | inactive | inactive | inactive | inactive | inactive | inactive | inactive
7 | C=CC(C)(C)C | inactive | inactive | inactive | inactive | inactive | inactive | inactive | inactive | inactive | inactive | inactive | inactive |  | inactive |  | inactive | inactive | inactive | inactive | inactive
8 | OC1CCCCC1 | inactive | inactive | inactive | inactive | inactive | inactive | inactive | inactive | inactive | inactive | inactive | inactive |  | inactive |  | inactive | inactive | inactive | inactive | inactive
9 | COC(=O)CCCCC(=O)OC | inactive | inactive | inactive | inactive | inactive | inactive | inactive | inactive | inactive | inactive | inactive | inactive |  | inactive |  | inactive | inactive | inactive | inactive | inactive
10 | Cc1ccncc1 | inactive | inactive | inactive | inactive | inactive | inactive | inactive | inactive | inactive | inactive | inactive | inactive |  | inactive |  | inactive | inactive | inactive | inactive | inactive
11 | CN=C(NC#N)NCCSCc1nc[nH]c1C | inactive | inactive | inactive | inactive | inactive | inactive | inactive | inactive | inactive | inactive | inactive | inactive |  | inactive | inactive | inactive | inactive | inactive | inactive | inactive
12 | N#CCC(=O)O | inactive | inactive | inactive | inactive | inactive | inactive | inactive | inactive | inactive | inactive | inactive | inactive |  | inactive |  | inactive | inactive | inactive | inactive | inactive
13 | CO[Si](CCCNCCN)(OC)OC | inactive | inactive | inactive and 49 µM (active) | inactive | inactive | inactive | inactive | inactive | inactive | inactive and 49 µM (active) | inactive | inactive | inactive |  |  | inactive | inactive | 15.6 µM (active) and inactive | inactive | 5.53 µM (active) and inactive
14 | OC[C@H]1O[C@@H](Oc2ccc(O)cc2)[C@H](O)[C@@H](O)[C@@H]1O | inactive | inactive | inactive | inactive | inactive | inactive | inactive | inactive | inactive | inactive | inactive | inactive |  | inactive | inactive | inactive | inactive | inactive | inactive | inactive
15 | Cc1cc(C)c(O)c(C)c1 | inactive | inactive | inactive | inactive | inactive | inactive | inactive | inactive | inactive | inactive | inactive | inactive |  | inactive |  | inactive | inactive | inactive | inactive | inactive
